The results in this text go back to PubChem BioAssay AID434970 (Sanford-Burnham Center for Chemical Genomics, 2010).

SMILES strings stand for the structures. The campaign covered roughly 11,000 compounds. About 310 (2.8%) were called active. This is one part of a sample in which actives are shown more often than they occur. Cut-off read from the data, not from the text of the source: active = activity change below about -85%; inactive = the rest.

The test system of this test is intestinal alkaline phosphatase [Mus musculus]. The test can be described thus: mouse intestinal phosphatase enzyme activation – biochemical, luminescence, single concentration, confirmation (AID 434970). The following applies: purified mouse IAP, CDP-Star luminescence, 30 min, at 10 µM; activation factor: measured here: IAP activation factor, stronger effect = higher value; activity change, negative = activation: stronger effect = lower value.
Consider `Cc1ccc(CN2C3CCCC2CC(NC(=S)NCc2ccccc2)C3)cc1` (stereo not given), for which the activation factor turned out to be 2.88 and the activity change, negative = activation is -188% (active).
Turning to `CCOc1ccc2nc(N3CCC(C(=O)N4CCC5(CC4)OCCO5)CC3)sc2c1`, the activation factor came to 0.97 and the activity change, negative = activation was 3% (inactive).
On to `Cc1ccc(CN2C3CCCC2CC(NC(=O)Nc2cccc(F)c2)C3)cc1` (stereo not given), for which the activation factor was 4.48 and the activity change, negative = activation is -348% (active).
Take `Cc1cc(NC(=O)COC(=O)c2c(C)nn(Cc3ccccc3)c2Cl)no1`: the activation factor worked out at 0.971 and the activity change, negative = activation is 2.9% (inactive).
The corresponding values for `O=[N+]([O-])c1cc(S(=O)(=O)c2ccc(O)c([N+](=O)[O-])c2)ccc1O` are 0.471 and 52.9% (inactive).
The corresponding values for `Cc1nc2cc(F)ccc2n1C1CCN(Cc2nnnn2CCc2ccccc2)CC1` are 1.13 and -13.2% (inactive).
As to `CC(CO)(CO)N=Cc1c(O)n(-c2cccc3ccccc23)c(=O)[nH]c1=O`, the activation factor amounted to 1.12 and the activity change, negative = activation is -12.2% (inactive).
Take `O=C(Cn1cnc2ccccc2c1=O)NCCC(=O)N1CCC2(CC1)OCCO2`: the activation factor is 1.09 and the activity change, negative = activation is -9.25% (inactive).
Consider `COc1ccc(-n2c(=O)[nH]c3ccccc3c2=O)c(OC)c1`, for which the activation factor worked out at 1.08 and the activity change, negative = activation was -7.55% (inactive).
Take `CCc1ccc(N2C(=O)NC(=O)C(Cc3ccc(OC)cc3OC)C2=O)cc1` (stereo not given): the activation factor was found to be 1.06 and the activity change, negative = activation was -5.6% (inactive).
For the compound `CN1CCN(Cc2cc(C(C)(C)C)c(O)c(C(C)(C)C)c2)CC1`, the activation factor came to 0.944 and the activity change, negative = activation was 5.6% (inactive).
Regarding `O=C(Cc1ccccc1)Oc1ccccc1N1C(=O)CCC1=O`, the activation factor is 1.07 and the activity change, negative = activation is -7.1% (inactive).
Take `Cc1cc(C)cc(NC(=S)NC2CC3CCCC(C2)N3Cc2cccs2)c1` (stereo not given): the activation factor worked out at 2.5 and the activity change, negative = activation is -150% (active).
For the compound `COc1ccc(P2(=O)Nc3ccccc3N2)cc1`, the activation factor came out at 0.951 and the activity change, negative = activation was 4.95% (inactive).
For `Clc1ccc(C(c2ccc(Cl)cc2)n2cc[n+](CC(OCc3ccc(Cl)cc3Cl)c3ccc(Cl)cc3Cl)c2)cc1` (stereo not given), the activation factor was 31 and the activity change, negative = activation is -3000% (active).
In the case of `CCOC(=O)c1c(-n2c(C)cc(C=C3C(=O)NC(=S)NC3=O)c2C)sc2c1CCCC2`, the activation factor came out at 0.649 and the activity change, negative = activation is 35.1% (inactive).
Regarding `CC1(C)CSC(Nc2ccc(F)c(Cl)c2)=N1`, the activation factor is 0.924 and the activity change, negative = activation was 7.6% (inactive).
As to `CCOC(=O)c1ccc(N2C(=O)CC(N3CC=C(c4ccc(F)cc4)CC3)C2=O)cc1` (stereo not given), the activation factor came out at 0.996 and the activity change, negative = activation is 0.45% (inactive).
The corresponding values for `CSc1ccc(C(=O)C(C)(C)N2CCOCC2)cc1` are 0.965 and 3.5% (inactive).
With `CCOP(=O)(C(NC(=O)c1ccccc1Cl)=C(Cl)Cl)c1ccccc1` (stereo not given), the activation factor was 1.07 and the activity change, negative = activation is -6.55% (inactive).
